TGFb inhibitor = inhibitors of TGF-b signaling; Potency, µM (highest dose often 46.1 µM), for inactives: at the highest dose activity, negative = inhibition, most hits filed as inhibitors; 1.2% of 410,000 active; AID 588855; HepG2 CAGA-GFP TGF-b/SMAD3 reporter, GFP fluorescence, 18 h; TGF-beta stimulated, 500 pg/mL final; note: potency is the fitted concentration of half-maximal effect; % is set by controls: 0 for no effect and ±100 for the full control effect; nearly all actives have a fitted effect of over 65% in size
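Per well, imaged GFP fluorescence of HEPG2 CAGA-GFP cells gives the signal; cells get compound, then TGF-beta (500 pg/mL final), 18 h at 37 degrees C; %Activity versus -TGF-beta and +DMSO controls.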
TDP1 cell CPT = DT40-hTDP1 cell growth loss with CPT. AID 686979. chicken DT40 Tdp1-/-;hTDP1 cells + 20 nM CPT, ATP luminescence, 48 h. Potency, µM (titrated, usually from 46.2 µM), inactives show at the highest dose activity change, negative = growth inhibition, most hits filed as inhibitors. 12% of 420,000 active; note: potency is the fitted concentration of half-maximal effect; % is set by controls: 0 for no effect and ±100 for the full control effect; nearly all actives have a fitted effect of over 55% in size
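Chicken DT40 Tdp1-/- cells complemented with human TDP1, 400 cells/well, exposed to compounds plus 20 nM camptothecin for at least 48 h at 37 C; viability read as ATP content by CellTiter-Glo luminescence.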
HepG2 tox = counter-screen for TGF-b inhibitors: cytotoxicity in HepG2 cells; HepG2 CAGA-GFP viability, ATP luminescence, 18 h; Potency, µM (top dose mostly 46.1 µM), without a hit: at the top dose activity change, negative = cytotoxicity, most hits filed as cytotoxic; 0.76% of 410,000 active; note: potency is the fitted concentration of half-maximal effect
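HepG2 CAGA-GFP cells (1000/well, DMEM with 1% FBS) received compound, then TGF-beta at 500 pg/mL final, and were incubated 18 hours at 37 degrees C. Viability was read by CellTiter-Glo luminescence. Media-only wells were set as complete cell-killing and DMSO as no toxicity.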
IL1B secr inh = inhibitors of inflammasome signaling (IL-1 beta secretion); AID 743279; 4.7% of 360,000 active; activity change, % at 57.5 µM; THP-1 LPS/ATP IL-1B secretion, AlphaLISA, 16 h; active compounds read low; in the data active = activity change below about -50%; inconclusive = mostly about -30% to -49%; note: % is set by controls: 0 for no effect and ±100 for the full control effect
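Secreted IL-1B measured by AlphaLISA bead assay after 16 h compound exposure of THP-1 cells; compounds (final up to 57.5 uM) added 1 h before LPS (250 ng/mL) and ATP (1.25 mM) stimulation; lower signal means less secretion.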
TDP1 cell noCPT = qHTS for Inhibitors of human tyrosyl-DNA phosphodiesterase 1 (TDP1): qHTS in cells in absence of CPT. DT40 Tdp1-/- hTDP1 cells, no CPT, ATP luminescence, 48 h. Potency, µM (highest dose often 46.2 µM), inactives show at the top dose activity change, negative = growth inhibition, actives largely listed as inhibitors. 15% of 420,000 active; note: potency is the fitted concentration of half-maximal effect; % is set by controls: 0 for no effect and ±100 for the full control effect; nearly all actives have a fitted effect of over 55% in size
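No-CPT arm: Tdp1-/-;hTDP1 DT40 cells (400/well) plus compounds, incubated ≥48 hr at 37 °C. Readout CellTiter-Glo luminescence.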
TDP1 block = inhibitors of human tyrosyl-DNA phosphodiesterase TDP1; Q9NUW8; recombinant TDP1, AlphaScreen DNA substrate cleavage; Potency, µM (top dose mostly 130 µM), inactives show at the highest dose activity change, negative = inhibition, hits mostly inhibitors; 0.28% of 350,000 active; note: potency is the fitted concentration of half-maximal effect; % is set by controls: 0 for no effect and ±100 for the full control effect; nearly all actives have a fitted effect of over 40% in size
Target sequence (Q9NUW8 whole entry, looked up): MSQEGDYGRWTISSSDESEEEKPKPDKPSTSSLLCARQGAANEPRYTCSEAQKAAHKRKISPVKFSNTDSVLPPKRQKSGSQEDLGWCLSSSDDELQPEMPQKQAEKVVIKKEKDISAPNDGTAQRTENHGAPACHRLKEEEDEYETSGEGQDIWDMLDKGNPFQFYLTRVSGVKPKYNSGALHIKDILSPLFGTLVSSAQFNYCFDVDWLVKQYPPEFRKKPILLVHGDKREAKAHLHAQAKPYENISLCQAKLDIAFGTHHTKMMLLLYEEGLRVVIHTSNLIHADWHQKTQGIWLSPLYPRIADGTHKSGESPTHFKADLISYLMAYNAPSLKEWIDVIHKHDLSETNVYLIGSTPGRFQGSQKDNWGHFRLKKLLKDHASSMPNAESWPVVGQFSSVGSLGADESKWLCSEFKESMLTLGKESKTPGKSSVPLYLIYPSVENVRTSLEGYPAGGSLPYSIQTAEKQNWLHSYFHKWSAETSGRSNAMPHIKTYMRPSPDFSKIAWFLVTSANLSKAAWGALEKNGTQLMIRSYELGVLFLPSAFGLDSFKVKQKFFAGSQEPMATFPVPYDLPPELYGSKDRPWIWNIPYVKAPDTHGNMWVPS
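Steps: enzyme plus compound, 15 min RT; add biotin/phosphotyrosine-FITC oligonucleotide (15 nM final), react 5 min; add donor/acceptor beads (10 ug/ml final), 10 min; read AlphaScreen. Tdp1 at 1 nM final.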
* = called active by the depositor; ? = inconclusive; · = no result shown; [ ] = remark or other dose. Most compounds without a hit are left out; they make up all but 19% or so of the library. Unless noted, calls come from the whole dose curve; as a rule, active = well fitted curve in the direction sought with a large enough effect; inconclusive = small, poorly fitted or top-dose-only effect, or another doubt; inactive = no such curve, though single readings can be large; an effect the other way counts as inactive or inconclusive.

SMILES	TGFb inhibitor	TDP1 cell CPT	HepG2 tox	IL1B secr inh	TDP1 cell noCPT	TDP1 block
COc1ccc(OC(C)C(=O)Nc2ccc([N+](=O)[O-])cc2)cc1 (centres undefined)	-11.2%	?	-8.9%	0.0	20.6µM*	5.8%
COC(=O)CN1C(=O)C(O)(CC(=O)c2ccc(C)cc2)c2ccccc21 (centres undefined)	13.3%	10.1%	4.0%	17.8	-9.6%	5.2%
Cc1ccc(C(=O)c2cc(C)sc2NC(=O)CN2CCN(C(=O)c3ccco3)CC2)cc1	-23.3%	?	10.5%	-68.7*	18.4µM*	6.9%
CC(O)(c1ccccc1)c1nc(-c2cccc(C#N)c2)cs1 (centres undefined)	-0.7%	?	-1.6%	1.9	?	·
Cc1ccccc1C(N)=O	-0.3%	12.7%	3.4%	-6.6	4.9%	8.2%
CC1CCN(S(=O)(=O)c2ccc3nc(N4CCN(c5ccccc5)CC4)ccc3c2)CC1	21.6%	-18.0%	0.7%	22.4	7.4%	2.0%
CC(=O)NCc1ccc(C(=O)CCl)s1	?	0.517µM*	11.2µM*	-17.4	1.16µM*	3.5%
Clc1cccc(Cc2c(-c3cccc(Br)c3)nc3ccc(Cl)cn23)c1	?	?	-33.6%	0.4	?	·
CC1=NCCN1S(=O)(=O)c1c(C(C)C)cc(C(C)C)cc1C(C)C	-11.7%	-18.7%	-19.4%	-58.5*	?	-2.8%
CCC(C)C(=O)Nc1ccc(OC)cc1OC (centres undefined)	-5.8%	4.5%	-17.6%	-12.8	1.7%	7.9%
CCOC(=O)C(=Cc1c[nH]c2ccc(S(=O)(=O)N(C)C)cc12)C(=O)OCC	?	?	-14.8%	-100.9*	16.4µM*	·
CCN(CC)C(=S)SCc1csc(CC(=O)Nc2ccccc2C)n1	-1.8%	?	-16.1%	10.3	?	0.0%
O=Cc1ccc2oc3nc4n(c(=O)c3c(=O)c2c1)CCCS4	-0.2%	-18.0%	-23.6%	-6.1	?	10µM*
Cc1cc(C)c(S(=O)(=O)NCCc2ccncc2)c(C)c1	-1.8%	-1.5%	-6.2%	6.7	-4.0%	·
CC1CCN(c2cc(N)c(Cl)cc2[N+](=O)[O-])CC1	-6.2%	-2.5%	-17.4%	-78.2*	-21.6%	7.3%
CCC(C)NC(=O)Cn1c(=O)ccc2cc(S(=O)(=O)N3CCCC3)ccc21 (centres undefined)	22.8%	?	-7.9%	·	?	-2.2%
Cc1ccc(-c2cc(=O)c3cc(F)ccc3[nH]2)cc1	-12.5%	23.1µM*	-22.7%	30.9	?	1.3%
O=C(/C=C/c1ccccc1Cl)Nn1cnc2ccccc2c1=O	-10.1%	?	-20.6%	-9.0	-3.6%	5.8%
CCCCNC(=O)CSc1nc(-c2ccc(OC)cc2)cc(C(F)(F)F)n1	-0.4%	?	0.1%	·	?	-5.3%
NS(=O)(=O)c1ccc(CCNC(=O)CNCCc2ccc(C(F)(F)F)cc2)cc1	-23.5%	?	-19.2%	21.3	?	·
N#CCC(=O)Nc1sc2c(c1C(N)=O)CCCC2	-2.7%	-19.3%	-1.0%	-21.3	-15.7%	5.2%
CCOC(=O)N1CCN(Cc2ccc3c(c2)CN(C(=O)c2ccc4ncccc4c2)CCO3)CC1	·	-11.0%[9.04 µM]	·	·	23.1µM*	·
Cc1cc([N+](=O)[O-])ccc1NCc1ccccc1[N+](=O)[O-]	3.2%	-14.8%	5.1%	-70.9*	-23.8%	9.0%
Fc1cccc(Cl)c1C1SCc2nc3ccccc3n21 (centres undefined)	?	16.4µM*	-18.5%	23.7	14.6µM*	·
COc1ccc(SCC(c2ccccc2)N2CCN(CC(C)C)CCC2=O)cc1 (centres undefined)	-23.3%	·	-29.0%	·	·	9.7%
SMILES	TGFb inhibitor	TDP1 cell CPT	HepG2 tox	IL1B secr inh	TDP1 cell noCPT	TDP1 block
Cc1ccc(NC(=O)c2sc(-n3nc(C)c(Cc4ccc5c(c4)OCO5)c3C)nc2C)cc1Cl	-0.1%	?	-0.9%	·	?	-5.7%
[O-]/[N+](=C\c1ccccc1)c1ccccc1	-38.8%	?	-5.4%	-1.0	?	0.2%
O=S(=O)(NCC(c1cccnc1)N1CCN(Cc2ccccc2)CC1)c1ccc(F)cc1 (centres undefined)	-4.5%	?	-5.1%	0.0	-29.6%	2.1%
CCOc1cc(C(=O)Nc2ccc(S(=O)(=O)Nc3cc(OC)nc(OC)n3)cc2)cc(OCC)c1OCC	11.8%	-13.6%	-2.2%	·	-24.7%	4.0%[12.3 µM]
CC(/C=N/NC(=O)c1cc(C(C)(C)C)[nH]n1)=C\c1ccccc1	34.1%	?	-22.1%	-22.0	23.1µM*	5.2%
CC(C)c1nc(C(=O)N2CCOc3ccc(CN4CCN(c5ccccn5)CC4)cc3C2)cs1	·	-17.6%[9.04 µM]	·	·	14.6µM*	·
COCCN(C(=O)c1snc(C(N)=O)c1N)C(C(=O)NC1CCCCC1)c1ccc(N(C)C)cc1 (centres undefined)	1.2%	-25.6%	-8.7%	0.0	14.6µM*	·
Cc1cc(C)c2nc(-c3ccccn3)cc(C(=O)n3cccn3)c2c1	-0.3%	?	10.7%	0.0	18.4µM*	8.2%
Cc1cnc(C)c(Nc2nc(C(N)c3ccccc3)cs2)n1 (centres undefined)	1.2%	?	-20.6%	0.0	?	·
Cc1cc(-c2ccc(S(=O)(=O)N3CCCCC3)s2)on1	-4.9%	-25.4%	-0.8%	8.3	?	-0.3%
CCOC(=O)CS(=O)(=O)c1nc(-c2ccc(F)cc2)cc(C(F)(F)F)n1	?	0.517µM*	-95.8%	-119.2*	0.82µM*	1.1%
CCCCCCCCCCCCCCCC[N+](C)(C)CCN(Cc1ccc(OC)cc1)c1ncccn1	?	4.04µM*	10µM*	31.6	2.55µM*	13.3%[21 µM]
CCC(CO)Nc1ccn2nc(-c3cccc(Cl)c3)cc2n1 (centres undefined)	-5.5%	23.1µM*	-35.8%	-4.2	23.1µM*	·
COc1ccc(/C=C/c2ccc3cccc(O)c3n2)c(OC)c1OC	?	9.2µM*	-51.2%	-90.8*	10.3µM*	·
COc1c(S(=O)(=O)N2CCN(C(=O)c3ccco3)CC2)ccc(Cl)c1Cl	-17.7%	-26.5%	-5.3%	-0.6	-21.6%	0.6%
c1ccc(C[C@H]2CNCCN2CCCCC2CCCCC2)cc1	?	?	-104.7%	-80.2*	?	-2.4%
COc1cccc(-c2nc(CS(=O)(=O)CC(=O)NCCc3ccc(Cl)cc3)c(C)o2)c1	11.2µM*	?	-41.0%	·	?	1.2%
CCc1ccccc1NC(=O)c1cc2nc(-c3ccc(OC)c(OC)c3)cc(C(F)(F)F)n2n1	24.8%	·	4.3%	·	·	6.3%
Cc1ccc(CNC(=O)C(CC(C)C)N2Cc3ccccc3C2=O)cc1 (centres undefined)	0.5%	?	-15.1%	·	?	-1.2%
COc1cccc(-c2nc(CS(=O)(=O)CC(=O)NC3CCCc4ccccc43)c(C)o2)c1 (centres undefined)	?	23.1µM*	-11.0%	-10.3	18.4µM*	3.9%

Screening results (PubChem BioAssay)
